# Mcl-1 Bim block = inhibitors of Bim-Mcl-1 interaction, human; Bead-based flow cytometry, Bim peptide-Mcl-1 binding; Q07820; inhibition, % at 10 µM; actives 0.1% (n = 190,000); in the data active = inhibition above about 40%;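 also: 0% = no compound tracer wells and 100% = peptide blocker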
# Target sequence (Q07820 whole entry, looked up): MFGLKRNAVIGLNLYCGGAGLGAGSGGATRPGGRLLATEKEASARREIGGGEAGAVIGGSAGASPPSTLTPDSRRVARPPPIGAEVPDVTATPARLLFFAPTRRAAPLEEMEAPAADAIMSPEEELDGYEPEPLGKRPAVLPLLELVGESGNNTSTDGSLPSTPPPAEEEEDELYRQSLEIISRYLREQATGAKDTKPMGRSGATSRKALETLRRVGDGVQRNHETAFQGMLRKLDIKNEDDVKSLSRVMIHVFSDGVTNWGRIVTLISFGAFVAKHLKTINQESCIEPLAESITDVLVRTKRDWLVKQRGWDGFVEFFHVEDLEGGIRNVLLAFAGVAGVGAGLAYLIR
# Mcl1-Bid inh = Mcl-1/Bid interaction inhibition; actives 0.97% (n = 220,000); AID 1021; Q07820; inhibition, % at 21.7 µM; TR-FRET Mcl-1/Bid-Dy647 peptide binding, 1536-well;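 active = compounds that cut the binding signal by more than half at the single screening dose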;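 also: His-tagged Mcl-1 with europium anti-His antibody binding Bid BH3 peptide; 0% = Mcl-1 plus peptide wells and 100% = peptide-only wells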
# BCLXL inh = inhibitors of human Bcl-xL. inhibition, % at 10.9 µM. AID 2129. GST-Bcl-xL / FITC-Bim BH3 peptide fluorescence polarization. actives 0.7% (n = 320,000);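 active = inhibition above the mean of all tested compounds plus 3 SD, cutoff set per campaign, cut at about 30% in these data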;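 also: 0% = DMSO wells and 100% = unlabeled Bim-BH3 peptide competitor; inhibitors lower millipolarization by displacing the labeled peptide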
# Target sequence (Q07817 whole entry, looked up): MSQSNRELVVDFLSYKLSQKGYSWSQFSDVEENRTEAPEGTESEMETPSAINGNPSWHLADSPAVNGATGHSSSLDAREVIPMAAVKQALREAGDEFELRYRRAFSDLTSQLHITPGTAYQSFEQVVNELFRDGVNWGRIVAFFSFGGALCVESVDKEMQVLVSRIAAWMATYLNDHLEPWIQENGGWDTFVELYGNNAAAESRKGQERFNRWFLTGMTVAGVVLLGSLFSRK
# MCL1 BIM primary = MCL1-BIM-BH3 interaction inhibition (human); Q07820; GST-MCL1 / FITC-Bim-BH3 fluorescence polarization; inhibition, % at 10.9 µM; actives 0.68% (n = 320,000);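 active = inhibition above the mean inhibition of all tested compounds plus 3 SD, set per campaign, cut at about 40% in these data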;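 also: 0% = DMSO wells and 100% = unlabeled Bim-BH3 peptide control; higher means more loss of mP so more displacement of Bim peptide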
# Mcl1-Noxa inh = disrupts binding of human Mcl-1 to Noxa peptide. TR-FRET Mcl-1/Noxa peptide binding, 2 h. actives 1.5% (n = 220,000). inhibition, % at 21.7 µM. AID 1022. Q07820;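 active = compounds that cut the protein-peptide binding signal by more than 50% relative to plate controls in a single-dose test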;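 also: His-tagged Mcl-1 with rhodamine Noxa BH3 peptide and terbium anti-His antibody; 0% = Mcl-1 plus Noxa peptide wells and 100% = peptide-only wells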
# GLD-1 TGE inh = GLD-1-TGE RNA interaction inhibition (C. elegans) | actives 0.44% (n = 320,000) | purified GLD-1 + fluorescein TGE RNA, fluorescence polarization | AID 2280 | inhibition, % at 5.96 µM;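 active = percent inhibition above a per-plate cutoff, the plate mean of test compounds plus 3 SD, cut at about 30% in these data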;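 also: 0% = DMSO wells with GLD-1 and probe and 100% = wells lacking GLD-1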
# An asterisk follows results filed as active; nt = no result given. The list is not random: actives were taken first. Their share in the collection is about 2.3%.
SMILES,Mcl-1 Bim block,Mcl1-Bid inh,BCLXL inh,MCL1 BIM primary,Mcl1-Noxa inh,GLD-1 TGE inh
Cc1ccsc1C1NC(=O)c2c(sc3c2CCN(C)C3)N1 (stereo not drawn),-1,-32,37*,31,11,-32
COc1ccccc1-c1coc2c(CN3CCN(CCO)CC3)c(O)ccc2c1=O,nt,nt,4,2,nt,5
C=CCN1C=C2C(=O)C(C)(OC(=O)C3CCCC3)C(=O)C(c3ccccc3)=C2C=C1CCCC(=O)OC (stereo not drawn),nt,-63,16,19,-3,11
CCn1nnnc1SCC(=O)N1CCCCC1,nt,nt,6,4,nt,0
CCCCN(CC)CCNC(=O)c1cc2c(C)nc3ccccc3c2o1,0,-11,6,9,71*,-6
Nc1ccccc1N=Nc1ccccc1N,nt,nt,46*,47*,nt,17
CN(C)c1ccc(C(CNC(=O)c2ccccc2Br)c2c[nH]c3ccccc23)cc1 (stereo not drawn),-4,-55,-2,-5,78*,4
Cc1cc(C(=O)N/N=C/c2ccc(O)c(O)c2O)c(C)n1-c1ccccc1,2,-114,nt,nt,73*,nt
Cc1cc(C)c2c(=O)[nH]c(SCC(=O)c3ccc(F)c(C)c3)nc2n1,-6,59*,-2,-4,-225,5
Cc1ccc(NC(=O)c2cc(N3C(=O)C=CC3=O)ccc2N2CCOCC2)cc1,0,-24,nt,nt,55*,nt
CCOC(=O)CSc1nc(N)c(C(=O)Nc2ccc(N(C)C)cc2)s1,-6,-50,0,7,90*,0
CCCCNC(=O)c1ccc(Cn2c(=S)[nH]c3c([nH]c4ccc(OC)cc43)c2=O)cc1,-14,-23,-2,1,44,9
Cc1cnc(C(=O)Nc2ccc(C(=O)N3CCCCC3)cc2)cn1,-3,0,11,8,56*,-1
COc1cccc(/C=N/Nc2ccc([N+](=O)[O-])cc2)c1O,nt,nt,-25,-47,nt,-5
O=C(NC[C@@H]1CCCO1)c1cccc2c1C(=O)c1ccc(N3CCOCC3)cc1S2(=O)=O,nt,nt,nt,nt,nt,3
COc1ccc2[nH]cc(C3N4CC5(C)CN3CC(C)(C4)C5=O)c2c1 (stereo not drawn),2,55*,1,5,3,1
O=C(CSc1nnc(-c2ccco2)o1)c1ccc[nH]1,-23,-25,5,8,56*,8
Cc1ccc(NC(=O)c2cc(N3C(=O)C=CC3=O)ccc2Cl)cc1C,-11,7,15,15,77*,-9
O=C(NCCCN1CCOCC1)c1cccc(S(=O)(=O)Nc2cc(Cl)ccc2Cl)c1,0,8,2,0,8,6
CCn1c(O)c(C2=c3ccccc3=NC2=O)c2cc(Br)ccc21,0,1,2,-1,22,-9
CCOc1cc(OCC)c(C(C)=O)cc1OCC,nt,nt,0,-3,nt,-3
O=C(NCCc1ccccc1)[C@@H]1CC=C[C@@H]2CCN(C3CCCCC3)C(=O)[C@@H]21,nt,nt,7,3,nt,-2
CCCOc1ccc(Cc2nn3c(=O)/c(=C/c4ccco4)sc3nc2=O)cc1,-4,0,16,18,75*,3
Cc1c(O)cc2c(c1O)C(=O)CC(c1ccc(O)cc1)O2 (stereo not drawn),1,65*,4,18,86*,2
CCc1ccccc1NS(=O)(=O)c1ccc2[nH]cc(C(=O)NCC3CCCO3)c(=O)c2c1 (stereo not drawn),-2,59*,8,7,72*,-1
SMILES,Mcl-1 Bim block,Mcl1-Bid inh,BCLXL inh,MCL1 BIM primary,Mcl1-Noxa inh,GLD-1 TGE inh
O=C(COc1ccccc1)Nc1ccc2c(c1)Cc1cc(NC(=O)COc3ccccc3)ccc1-2,113*,22,6,-2,20,2
O=C([C@@H]1CCCN1C(=O)c1cccs1)N1CCN(S(=O)(=O)c2cccc(F)c2)CC1,nt,nt,-5,-19,nt,1
CCO[C@@H]1OC(C(=O)N2CCN(Cc3ccccc3)CC2)=C[C@H](C2CC2)[C@H]1CCCO,-3,87*,5,4,42,2
Cc1cc(/C=C(/C#N)c2nc3ccccc3[nH]2)c(C)n1-c1cccc([N+](=O)[O-])c1,1,-71,10,4,13,4
Cc1c(NCc2cc(Cl)cc(Cl)c2O)c(=O)n(-c2ccccc2)n1C,-1,-12,1,3,7,4
N=C(N)c1ccc(/C=C/c2ccc(C(=N)N)cc2O)cc1,nt,-92,1,3,66*,-38
COc1ccc2[nH]c3c(N4CCc5ccccc5C4)ncnc3c2c1,nt,-1,4,0,62*,4
O=C(Nc1ccccc1N1CCCCC1)C1CCN(C(=O)c2ccc(Cl)cc2)CC1,nt,nt,-6,-10,nt,-2
COC(=O)c1cc2ccccn2c2c(C(=O)OC)c(C(=O)OC)cc1-2,5,-73,21,21,22,7
COc1ccc(S(=O)(=O)Nc2c(C)nc3nc[nH]n3c2=O)cc1,-4,66*,3,0,7,5
CCOc1ccc(/C=C/C(=O)Nc2ccc(N3CCOCC3)cc2)cc1,0,101*,-5,-6,-5,3
Cc1cccc(/N=C/c2sc3ccccc3c2O)n1,nt,18,-46,-63,82*,-61
O=C1NN(c2cccc(Br)c2)C(=O)/C1=C/c1ccc(-c2cc([N+](=O)[O-])ccc2O)o1,nt,98*,10,21,101*,4
COc1cc(OC)c(NC(=O)CCNS(=O)(=O)c2ccc3c(c2)CC(C)N3C(C)=O)cc1Cl (stereo not drawn),nt,nt,7,8,nt,1
COc1cc(C(=O)NNC(=O)c2ccccc2Br)ccc1OCC(=O)N1CCOCC1,nt,nt,7,0,nt,-2
COc1ccc2nc(N3C(=O)CNC3=S)sc2c1,nt,-24,0,-3,-62,-3
CC1(C)Cc2c(c(-c3ccco3)nc3sc4c(NCCN5CCOCC5)ncnc4c23)CO1,-2,-6,3,-2,63*,0
O=C(Nc1ccccc1)C1CC2CCC1C2 (stereo not drawn),nt,nt,2,5,nt,-1
Cc1cccc(C)c1NC(=O)C1c2ccccc2Oc2ccccc21,-4,81*,1,-6,17,6
O=C(O)c1ccccc1C(=O)c1ccc(Br)s1,1,-20,-1,-1,54*,-7
CCOC(=O)N1CC=C2C(C#N)=C(N)C(C#N)(C#N)[C@H](c3ccsc3)[C@H]2C1,2,-46,41*,39,3,27
Cc1nn(CC(=O)NCCc2ccc(Cl)cc2)c(=O)c2cccn12,nt,nt,-2,-2,nt,-1
COc1ccc(CCNC(=O)C2CCN(S(=O)(=O)c3cccc4nonc34)CC2)cc1OC,-4,-2,-5,-2,66*,-9
CCOC(=O)c1nn(-c2ccccc2)c(C#N)c1N,41*,-29,3,14,2,-11
COc1cccc(OC)c1OCCCCCCN1CCN(C)CC1,nt,nt,2,4,nt,1
Cc1ccccc1NC(C)C(=O)N/N=C/c1c[nH]c2ccccc12 (stereo not drawn),-1,-32,3,-2,9,9
